These results are taken from paper PMC4336329 (PLoS ONE, 2015).

Out of some 310,000 compounds screened, about 14,000 (4.5%) showed an effect of 50% or more. Effects have a minus sign here. The sample holds strong results, similar compounds and a random draw of the others, so the mix is not that of the screen.
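Note: peak tail current of the secondary pulse compared with the same well before compound.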

In the test the target is human ether-à-go-go-related gene (hERG) potassium channel (human, UniProt Q12809). As to the kind of experiment: primary screen, population patch clamp on CHO cells stably expressing hERG; higher = less effect of the substance.
Chain of human ether-à-go-go-related gene (hERG) potassium channel (Q12809 whole entry, looked up): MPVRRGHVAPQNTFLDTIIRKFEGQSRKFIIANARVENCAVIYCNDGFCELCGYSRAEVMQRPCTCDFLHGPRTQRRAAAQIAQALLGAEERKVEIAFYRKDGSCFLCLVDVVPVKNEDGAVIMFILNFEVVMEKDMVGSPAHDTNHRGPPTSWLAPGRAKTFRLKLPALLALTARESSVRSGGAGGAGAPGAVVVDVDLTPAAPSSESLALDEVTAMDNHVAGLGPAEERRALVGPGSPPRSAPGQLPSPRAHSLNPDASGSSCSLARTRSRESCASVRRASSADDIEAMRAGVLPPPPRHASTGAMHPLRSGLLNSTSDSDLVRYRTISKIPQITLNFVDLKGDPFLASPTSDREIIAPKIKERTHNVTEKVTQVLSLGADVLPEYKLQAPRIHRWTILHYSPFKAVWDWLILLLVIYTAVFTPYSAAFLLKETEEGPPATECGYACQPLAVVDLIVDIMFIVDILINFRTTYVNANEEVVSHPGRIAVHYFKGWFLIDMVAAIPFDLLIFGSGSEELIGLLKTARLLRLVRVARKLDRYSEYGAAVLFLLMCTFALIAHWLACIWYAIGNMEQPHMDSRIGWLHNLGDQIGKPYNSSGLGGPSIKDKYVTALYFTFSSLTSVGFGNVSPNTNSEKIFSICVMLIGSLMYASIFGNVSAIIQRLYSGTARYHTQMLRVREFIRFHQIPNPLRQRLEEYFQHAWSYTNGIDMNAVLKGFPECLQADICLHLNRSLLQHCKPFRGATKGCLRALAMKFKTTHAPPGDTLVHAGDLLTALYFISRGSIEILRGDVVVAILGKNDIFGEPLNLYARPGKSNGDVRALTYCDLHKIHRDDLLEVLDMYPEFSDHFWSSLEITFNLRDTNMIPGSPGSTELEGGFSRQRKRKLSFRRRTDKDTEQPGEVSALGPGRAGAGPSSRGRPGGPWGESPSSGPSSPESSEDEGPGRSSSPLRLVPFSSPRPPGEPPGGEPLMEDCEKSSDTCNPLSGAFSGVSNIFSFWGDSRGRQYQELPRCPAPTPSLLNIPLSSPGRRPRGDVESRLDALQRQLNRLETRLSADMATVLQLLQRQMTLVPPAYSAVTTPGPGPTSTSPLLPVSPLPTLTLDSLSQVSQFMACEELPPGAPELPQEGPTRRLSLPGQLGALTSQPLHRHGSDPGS
Take `CCCc1cc(Nc2ccccc2)n2ncnc2n1`: the “hERG current change (%, negative = inhibition) at 10uM” value is listed as 2.69%.

Regarding `Cc1cccc(NC(=O)CN2CCN(C(=O)COc3cccc(Br)c3)CC2)c1C`, the “hERG current change (%, negative = inhibition) at 10uM” value was -70.4%.

For `CCC(c1nnnn1Cc1ccco1)N1CCN(C(=O)c2ccco2)CC1.Cl` (centres unmarked), the “hERG current change (%, negative = inhibition) at 10uM” value was -20.6%.

Turning to `COc1ccc(C2=Nn3c(nnc3-c3cccnc3)SC2)cc1OC`, the “hERG current change (%, negative = inhibition) at 10uM” value is -61.8%.

As for `CC(C)=CCOc1ccc2c(C)c(CC(=O)N3C[C@H]4C[C@@H](C3)c3cccc(=O)n3C4)c(=O)oc2c1C`, the “hERG current change (%, negative = inhibition) at 10uM” value is -57.3%.

Turning to `OCCCn1c(C2CCCN2c2nc(-c3ccc(F)cc3)cs2)nc2cc(C(F)(F)F)ccc21` (centres unmarked), the “hERG current change (%, negative = inhibition) at 10uM” value is recorded as -21%.

With `Cc1ccc(C(=O)O/N=C(\N)c2nonc2N)cc1`, the “hERG current change (%, negative = inhibition) at 10uM” value is -8.67%.

`COc1ccc(/C=N\N2CCN(Cc3ccccc3Cl)CC2)cc1.Cl`: the “hERG current change (%, negative = inhibition) at 10uM” value is reported as -62.4%.

Consider `CC[C@@H](C)[C@H](NC(=O)Cc1c(C)c2cc3c(C)coc3c(C)c2oc1=O)C(=O)O`, for which the “hERG current change (%, negative = inhibition) at 10uM” value amounted to 6.21%.

Take `COc1ccc(/C=C2/C(=O)N=C(N)N2C)cc1OC`: the “hERG current change (%, negative = inhibition) at 10uM” value is recorded as 7.3%.

For the compound `COc1ccc(CCNCC(=O)Nc2ccc(C(=O)N3CCCCC3)cc2)cc1.O=C(O)C(=O)O`, the “hERG current change (%, negative = inhibition) at 10uM” value is given as 4.75%.

In the case of `CC(C)Cn1c(N)c(C(=O)COC(=O)CN2C(=O)C3CC=CCC3C2=O)c(=O)n(C)c1=O` (centres unmarked), the “hERG current change (%, negative = inhibition) at 10uM” value was -4.23%.

Regarding `Cc1nc(N2CCN(c3ccccn3)CC2)c2c(C)c(C(=O)Nc3ccc(F)cc3)sc2n1`, the “hERG current change (%, negative = inhibition) at 10uM” value was -76.4%.

Take `COc1cc(S(=O)(=O)N2CCCCC2)ccc1NC(=O)c1ccncc1`: the “hERG current change (%, negative = inhibition) at 10uM” value is recorded as -30.8%.

Take `CCOC(=O)N1CCN(C(=O)c2ccc3nc(N4CCCCC4)sc3c2)CC1`: the “hERG current change (%, negative = inhibition) at 10uM” value is given as -15.7%.

For the compound `CCOC(=O)c1c(C)[nH]c(C)c1S(=O)(=O)N1CCN(C(=O)c2ccco2)CC1`, the “hERG current change (%, negative = inhibition) at 10uM” value was 16.5%.

On to `COC1CCCN(Cc2cn(C)nc2-c2ccc(Oc3ccccc3)cc2)C1` (centres unmarked), for which the “hERG current change (%, negative = inhibition) at 10uM” value is -40.7%.

Consider `Cc1cccc(-n2c(SCC(=O)Nc3nonc3C)nnc2-c2ccoc2C)c1`, for which the “hERG current change (%, negative = inhibition) at 10uM” value was -78.9%.

In the case of `COc1ccc(C(=O)Nc2ccc(N3CCN(C(=O)c4ccccc4)CC3)cc2)cc1[N+](=O)[O-]`, the “hERG current change (%, negative = inhibition) at 10uM” value is recorded as -67.2%.

`CC(=O)Nc1ccc(SCC(=O)c2ccc(Br)s2)cc1`: the “hERG current change (%, negative = inhibition) at 10uM” value is 19.5%.

Turning to `CCOc1ccc(-n2c(=O)[nH]cc(C(=O)N3CCCc4ccccc43)c2=O)cc1`, the “hERG current change (%, negative = inhibition) at 10uM” value was -9.75%.

Consider `CC(C)(C)N(NC(=O)OCc1ccccc1)C(=O)c1ccccc1Cl`, for which the “hERG current change (%, negative = inhibition) at 10uM” value is recorded as -17.5%.

Consider `O=C1NC(=O)C(CCc2ccncc2)(C2CCCCC2)C(=O)N1`, for which the “hERG current change (%, negative = inhibition) at 10uM” value was 5.77%.

On to `CSc1nnc(NC(=O)c2nc(S(=O)(=O)Cc3ccccc3)ncc2Cl)s1`, for which the “hERG current change (%, negative = inhibition) at 10uM” value is recorded as 0.719%.

For `Cc1noc(C)c1S(=O)(=O)Nc1ccc(C(=O)N2CCC(C)CC2)cc1`, the “hERG current change (%, negative = inhibition) at 10uM” value was -4.35%.

In the case of `CC1CC(C)CN(C(=O)CSc2nc(Cc3cccs3)nc3ccccc23)C1` (centres unmarked), the “hERG current change (%, negative = inhibition) at 10uM” value turned out to be -13%.

For the compound `O=C1OC(CCl)CN1Cc1c(Cl)cccc1Cl` (centres unmarked), the “hERG current change (%, negative = inhibition) at 10uM” value came out at -0.492%.

Consider `CC(C)(O)C#Cc1ccc(CN2CCN(Cc3ccsc3)C(CCO)C2)cc1` (centres unmarked), for which the “hERG current change (%, negative = inhibition) at 10uM” value is recorded as -21.6%.

For `CCOC(=O)C1(Cc2ccc(Cl)cc2)CCN(C(=O)c2cnc(C)cn2)CC1`, the “hERG current change (%, negative = inhibition) at 10uM” value is reported as -57.1%.

As to `O=C(Nc1ccc2ccccc2c1)c1ccccc1O`, the “hERG current change (%, negative = inhibition) at 10uM” value is on record as 24.6%.

Regarding `COc1ccc(C(c2nnnn2C2CCCCC2)N2CCN(c3ccccc3F)CC2)cc1` (centres unmarked), the “hERG current change (%, negative = inhibition) at 10uM” value is reported as 12.8%.

In the case of `Clc1ccccc1-c1nnc2n1-c1ccccc1SC2`, the “hERG current change (%, negative = inhibition) at 10uM” value is reported as -3.67%.

Consider `O=C(NCCc1ccccc1)c1ccc(CS(=O)(=O)c2ccc(Cl)cc2)o1`, for which the “hERG current change (%, negative = inhibition) at 10uM” value was determined as -2.15%.

Regarding `c1ccc2c(c1)Oc1ccccc1S2`, the “hERG current change (%, negative = inhibition) at 10uM” value is reported as 14.7%.

With `CCCCC(=O)NC(Nc1cc(C)ccn1)(C(=O)OCC)C(F)(F)F` (centres unmarked), the “hERG current change (%, negative = inhibition) at 10uM” value is given as 2.5%.
